This is part of a sample that, as a whole, favours compounds with a hit. Of some 83,000 tested, about 20% had one in any assay.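 How to read the values: 0–100, growth inhibition (40 = 60% inhibited); 0, no net growth; -100 to 0, cell death (-40 = 40% of starting cells died; -100 = all dead).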 Active and inactive are the calls of the source. The calls were made as follows: active = growth percent below 10; inactive = the rest.

The test system of this assay is MDA-MB-468 breast. The assay can be described thus: NCI-60 one-dose screen, 48 h (100 = growth as untreated, 0 = no growth, -100 = all killed). As to conditions: 10 µM unless noted.
For the compound `COc1cc(Cn2c(SCC(=O)Nc3ccc(Cl)cc3)nc3ccccc3c2=O)cc(OC)c1OC`, the growth is 47.1% (inactive).
The result for `COc1ccc(C(=O)/C=C/c2ccc(C)cc2)cc1OC` reads 47.6% (inactive); that for `CCOC(=O)c1cc(C(=O)c2ccc(OC)c(OC)c2)n2ccc(/C=C/c3cc[n+](CC(=O)c4ccc(OC)c(OC)c4)cc3)cc12`, 71.9% (inactive).

The values above are taken from PubChem BioAssay (NCI).
